From PubChem BioAssay (EPA / NIEHS)
Calls of active or inactive are those of the source. How the source made its calls: active means hit-call score of the fitted dose curve at least 0.9, where 1 is the maximum; inactive means score below 0.9.

What follows are compounds tested on MYC, MYC (gene 4609) (assay: LTEA_HepaRG_MYC: Life Technologies and Expression Analysis (LTEA) Assay for MYC using HepaRG (AID 2283518)). Conditions: mRNA level, 48 h; actives raise or lower the signal.
Description: LTEA_HepaRG is a cell based, multiplexed-readout assay that uses HepaRG, a human liver cell line, with measurements taken at 48 hours after chemical dosing on a 96-well plate.LTEA_HepaRG_MYC is one of 102 assay component(s) measured in the LTEA HepaRG cell culture assay. It is a marker of Cell proliferation, survival, death.Data from the assay component LTEA_HepaRG_MYC was analyzed into 1 endpoint. This assay endpoint, LTEA_HepaRG_MYC, was analyzed with bidirectional fitting relative to DMSO as the negative control and baseline of activity. Using a type of inducible reporter, measures of mRNA induction for gain or loss-of-signal activity can be used to understand regulation of transcription factor activity. To generalize the intended target to other relatable targets, this assay endpoint is annotated to the dna binding intended target family, where the subfamily is basic helix-loop-helix leucine zipper.
A total of 1060 chemcials from the ToxCast library were tested in eight-point concentration-response experiments. Cell culture and cytotoxicity assays were conducted at Thermo Fisher Scientific's Custom Services facility (Madison, WI). A single lot of human HepaRG cells (Thermo Fisher Scientific, Frederick, MD) was used for the cell culture experiments. 96-well format collagen type I coated plates of human HepaRG cells were prepared using established methods. Briefly, cryopreserved HepaRG cells were thawed, plated at a density of approximately 100,000 cells/well in HepaRG Thaw, Plate, and General Purpose media (HPRG770, Thermo Fisher Scientific), and incubated for 48 hours. 0.5% DMSO was selected as vehicle control to balance the requisite need of DMSO in HepaRG cultures to maintain differentiation (for example, baseline metabolism, proportions of hepatocytes vs. cholangiocytes), while enabling further hepatic receptor pathway activation (for example, PXR and CAR) in response to chemical exposure. 48 hours after plating, the culture medium was replaced with HepaRG Serum-Free Incudtion Media. Cells were exposed to each test chemical in duplicate and maintained in CO2 incubators for another 48 hours. Chemical plates were thawed to room temperature and 200x concentrations of treatment groups were prepared. 8-point conentration-reponse curves were made with the highest exposure at 100 uM, followed by half-log dilutions, all in 0.5% DMSO. Each test plate contained variouse controls, induction positive controls (1mM phenobarbital), cytotoxicity positive controls ([…] aflatoxin B1), vehicle controls (0.5% DMSO), and total lysis controls (0.5% DMSO). Cell morphology images were taken using an Essen IncuCyte FLR automated microscope, with six 96-well plates imaged in about 24 minutes. Images were captured and exported and JPEG files. Spent culture media was transfered to black-well plates for the LDH assay, and remaining media was sorted at -80 C for later use. Cells were treated with RLT buffer and frozen until shipped for gene expression analysis. Total RNA was isolated from the cell suspension in 75 uL of Buffer RLT (Qiagen, Germantown, MD 20874) by Quintiles/Expression Analysis (Durham, NC) using a custom isolation procedure. Total RNA from each plate well was transferred to a preamplification plate. Fluidigm's 96.96 Dynamic ArrayTM (Fluidigm, Amsterdam, the Netherlands) technology was used for gene expression analyses by quantitative reverse transcription polymerase chain reaction (qRT-PCR, performed by Quintiles/Expression Analysis, Durham, NC)89. Standard TaqManTM Assays (Applied Biosystems/ThermoFisher Scientific, Foster City, CA) were used to assess the expression of 93 genes selected based on their selectivity and sensitivity to important hepatic receptors known to be modulated by environmental chemicals; importance in human hepatocyte functionality; and hepatotoxicity. […]

Row | Compound | outcome | AC50
1 | O=C(O)c1ccccc1C(c1ccc(O)cc1)c1ccc(O)cc1 | inactive | 
2 | COc1ccc([N+](=O)[O-])cc1N | inactive | 
3 | CC[C@H](c1ccc(O)cc1)[C@@H](CC)c1ccc(O)cc1 | inactive | 
4 | CCc1nn(C2CCCCC2)c2cc(C3(C#N)CCC(C(=O)O)CC3)ccc12 (stereo not given) |  | 50 µM (active)
5 | Cc1oc(-c2ccccc2)nc1CCOc1ccc(C[C@H](Nc2ccccc2C(=O)c2ccccc2)C(=O)O)cc1 |  | 12.5 µM (active)
6 | Nc1cccc2c(N)cccc12 | inactive | 
7 | CCCCC(CC)COC(=O)CCCCC(=O)OCC(CC)CCCC (stereo not given) | inactive | 
8 | OCCC(F)(F)C(F)(F)C(F)(F)C(F)(F)C(F)(F)C(F)(F)F | inactive | 
9 | CN1CCN(c2ccccc2/C=C2\SCCN(c3ccc(Cl)c(Cl)c3)C2=O)CC1 | inactive | 
10 | OC1CCCCC1 | inactive | 
11 | CCCCCCCCOC(=O)CCCCCCCCC(=O)OCCCCCCCC | inactive | 
12 | Cc1cc(C)c(O)c(C)c1 | inactive | 
13 | CCc1ccc(CCOc2ccc(CC3SC(=O)NC3=O)cc2)nc1 (stereo not given) |  | 80.8 µM (active)
14 | CCCCOCCO | inactive | 
15 | O=[N+]([O-])c1ccc(O)cc1 | inactive | 
16 | N#C[C@@H]1CC(F)(F)CN1C(=O)CNC1CC2CCC(C1)N2c1ncccn1 (stereo not given in full) | inactive | 
17 | O=c1c(-c2ccc(O)cc2)coc2cc(O)ccc12 | inactive | 
18 | C#C[C@]1(O)CC[C@H]2[C@@H]3CCC4=CC(=O)CC[C@@H]4[C@H]3CC[C@@]21C | inactive | 
19 | C[C@@H]1C[C@H]2[C@@H]3CCC4=CC(=O)C=C[C@]4(C)[C@@]3(F)[C@@H](O)C[C@]2(C)[C@@]1(O)C(=O)COP(=O)(O)O | inactive | 
20 | c1ccc2c(c1)ccc1ccccc12 | inactive | 

Row | Compound | outcome | AC50
21 | COCC(C)OCC(C)O (stereo not given) | inactive | 
22 | ClC1=C(Cl)C(Cl)(Cl)C(Cl)=C1Cl | inactive | 
23 | CC(=O)NC1(c2cccc(F)c2)CCN(CC[C@@]2(c3ccc(Cl)c(Cl)c3)CN(c3ccccc3)C(=O)CO2)CC1 | inactive | 
24 | CC(C)(C)c1ccc(O)c(C(C)(C)C)c1 | inactive | 
25 | c1ccc2c(c1)Cc1ccccc1-2 | inactive | 
26 | c1ccc2cc3c(ccc4ccccc43)cc2c1 |  | 13.4 µM (active)
27 | CCCCCCCCCCCCc1ccccc1S(=O)(=O)O |  | 37.8 µM (active)
28 | Cc1cc(CCN2CCN(c3nsc4ccccc34)CC2)cc2c1NC(=O)CC2(C)C |  | 87.1 µM (active)
29 | CCOC(=O)CC(O)(CC(=O)OCC)C(=O)OCC | inactive | 
30 | CC(C)(C)c1cc(C(C)(C)C)c(O)c(C(C)(C)C)c1 | inactive | 
31 | CCC(=C(c1ccc(O)cc1)c1ccc(OCCN(C)C)cc1)c1ccccc1 |  | 77.7 µM (active)
32 | CC(C)(C)c1cccc(C(C)(C)C)c1O | inactive | 
33 | CC1=C(/C=C/C(C)=C/C=C/C(C)=C/C(=O)O)C(C)(C)CCC1 |  | 22.7 µM (active)
34 | CCN(CC)CCNc1ccc(CNC=O)c2sc3ccc(OC)cc3c(=O)c12 | inactive | 
35 | Oc1cc2ccccc2c2ccccc12 | inactive | 
36 | CC(O)CO (stereo not given) | inactive | 
37 | Oc1cccc(O)c1 | inactive | 
38 | CCCOc1sc(C(=O)N2CCC(c3cc(CN)ccc3F)CC2)c(C)c1Br | inactive | 
39 | COCC(C)O (stereo not given) | inactive | 
40 | NC(=O)N1C(=O)C(C(=O)c2cc(Cl)cs2)c2cc(F)c(Cl)cc21 (stereo not given) |  | 27 µM (active)
